From PubChem
An excerpt weighted towards active compounds, which were near 4.3% of everything screened.
KKLEB cytotox: cytotoxicity in KKLEB CF airway cells, primary screen, cytotoxicity control for CF NF-kB inhibitor project, cell-based, uHTS, fluorescence assay plates; KKLEB CF airway cells viability, ATPlite luminescence, overnight; active compounds read low; cells stimulated with P. aeruginosa culture filtrate; activity change (cytotoxicity), % at 5 µM; 360,000 tested, 0.36% active; AID 602141, 2011;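 active = corrected activity change at or below -50% at 5 µM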
CF NFkB inh: inhibitors of PAF-induced NF-kB signaling, primary screen, cell-based, GFP fluorescence, uHTS; KKLEB NF-kB-GFP reporter, GFP fluorescence overnight; inhibition, % at 5 µM; 360,000 tested, 0.86% active; AID 588850, 2011;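 active = at least 50% inhibition at 5 µM, scaled per plate between neutral and stimulator controls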;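 note: PAF is a Pseudomonas aeruginosa culture filtrate used as stimulus; plate controls were PAF-stimulated DMSO wells for no effect and unstimulated DMSO wells for full effect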
TRPM1 prom inh: inhibitors of MITF-dependent TRPM1 promoter reporter, primary screen, cell-based, SK-MEL-5, single point, luciferase; inhibition, % at 12.5 µM; AID 488899, 2010; SK-MEL-5 TRPM1 promoter luciferase, 24 h; 330,000 tested, 0.83% active;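 active = mean inhibition across replicates of 60% or more, whatever share of single replicates reaches that level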
Peg3 promoter: Peg3 promoter-driven luciferase inhibitors, primary screen, cell-based, HeLa, luciferase luminescence; HeLa PEG-Prom luciferase reporter, overnight; inhibition, % at 20 µM; 360,000 tested, 1.7% active;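 active = inhibition of at least 50% at 20 µM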
CHOP inhibitor: inhibitors of CHOP promoter induction, primary screen, cell-based, unfolded protein response, luciferase reporter; AID 2732, 2010; CHO-K1 CHOP-promoter luciferase, tunicamycin-induced, 15-18 h; inhibition, % at 10 µM; 220,000 tested, 3.8% active;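 active = compounds that reduced the stress-induced luciferase reporter signal by more than about 70% of percent inhibition, limit read from the data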;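 note: 0% = tunicamycin plus vehicle and 100% = wells without tunicamycin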
HIF-2a block: HIF-2a reporter inhibitors, primary screen, luminescence, 786-0 RCC cells | 786-0 RCC cells HIF-2a reporter, luciferase luminescence, overnight | inhibition, % at 18.8 µM | 360,000 tested, 0.72% active | AID 624352, 2012;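 active = inhibition of the luminescence signal of 40% or more relative to plate controls, in a single-dose primary screen at 18.75 µM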
Starred values were filed as active, the others as inactive; ? = inconclusive; nt = no result shown.

SMILES	KKLEB cytotox	CF NFkB inh	TRPM1 prom inh	Peg3 promoter	CHOP inhibitor	HIF-2a block
Cc1ccccc1N(CC(=O)N/N=C/c1ccccc1Cl)C(=O)c1ccccc1	2	0	10	-8	73*	-4
FC(F)Oc1ccc(NC(=S)NNc2ccnc3cc(Cl)ccc23)cc1	4	-16	69*	29	-65	10
COc1ccc2c(c1)[nH]c1c(N3CCN(Cc4ccc5c(c4)OCO5)CC3)ncnc12	-13	-3	23	34	75*	27
COc1cc(C(=O)OCC(=O)NC2CC2)ccc1OCCC(C)C	11	-23	-3	3	nt	-20
CCc1ccc(OCC(=O)NNCC(=O)Nc2ccc(OC)cc2)cc1	-26	-4	-9	1	nt	-11
CC(=O)c1c(C)nn(CC(O)Cn2c3c(c4cc(C)ccc42)CCCC3=O)c1C (configuration not stated)	-13	17	0	8	25	2
CC(C)C(NC(=O)/C=C/c1cccc([N+](=O)[O-])c1)C(C)C	0	-1	4	21	24	14
CN(C)CCCNc1nc2cc(-c3ccsc3)sc2c(=O)n1C	0	-11	nt	-4	nt	-28
O=C(O)c1ccc(N/N=C/c2cc(Br)cs2)cc1	6	3	11	1	nt	23
O=C(CSc1nc2ccccc2s1)NCc1cc([N+](=O)[O-])ccc1O	-1	-3	2	5	nt	-11
CCCn1c(NC(=O)c2ccc(Cl)c(S(=O)(=O)N3CCCC3)c2)nc2ccccc21	-7	-4	33	53*	49	12
CCOC(=O)[C@]12CCC=C1N(Cc1ccco1)C(=O)[C@H](CC(=O)NCCC(C)C)C2	nt	nt	nt	nt	nt	0
Cc1ccc(C)c(OCCC(=O)NNC(=O)c2cc(C)oc2C)c1	14	6	-3	0	nt	-2
CC(=O)c1ccc(Nc2nc(C(N)CC(C)C)cs2)cc1 (configuration not stated)	0	11	nt	4	nt	9
C[n+]1c2n(c3ccccc31)N=C(c1ccc(-c3ccccc3)cc1)CS2	-20	25	82*	1	47	-3
Nc1nc(=O)n(C2CC(O)C(CO)O2)cc1F (configuration not stated)	7	3	-2	28	nt	4
COc1cc(C2C3=C(Nc4ncnn42)c2ccccc2CC3)cc(OC)c1OC (configuration not stated)	-52*	50	?	-10	nt	17
Oc1ccc(Cl)cc1Sc1cc(Cl)ccc1O	10	63*	16	71*	nt	10
Cc1ccc(C(Sc2ccccc2)C(Cn2cncn2)C(=O)c2ccccc2)cc1 (configuration not stated)	-1	-13	6	16	93*	16
Cc1cc(C(=O)CSc2nc3ccccc3c(=O)n2C)c(C)n1CC1CCCO1 (configuration not stated)	nt	nt	nt	nt	74*	nt
CCNC(=S)N(Cc1ccc(OC)cc1)C1CC(=O)N(c2ccc(OCC)cc2)C1=O (configuration not stated)	-3	0	8	17	73*	23
CCN1C(=O)[C@H]2[C@@H](c3ccc(C)cc3)N[C@]3(CCCN(Cc4ccccc4)C3=O)[C@H]2C1=O	7	-17	nt	6	nt	4
CCCN(CCC)S(=O)(=O)c1ccc(N2CCCC2=O)c([N+](=O)[O-])c1	-3	7	1	17	10	20
CCc1cccc(NC(=O)Cn2cc(C=O)c3ccccc32)c1	-12	14	11	6	52	16
CCOC(=O)c1c(S(=O)(=O)NCC(=O)Nc2ccc(OC)cc2)c(C)n(C)c1C	-21	10	1	4	nt	-3
SMILES	KKLEB cytotox	CF NFkB inh	TRPM1 prom inh	Peg3 promoter	CHOP inhibitor	HIF-2a block
COc1ccccc1/C=C/C(=O)/C=C/c1ccccc1O	-13	-7	66*	101*	101*	-12
CSc1nc(C)c2c(c1C#N)CCCC2	-11	5	-7	17	92*	12
O=C(NC(c1cccnc1)c1ccc2c(c1)OCO2)C1CCN(CCOc2ccc(Cl)cc2Cl)CC1 (configuration not stated)	-3	-4	nt	10	nt	-19
O=C(CC1Sc2ccccc2NC1=O)NNc1ccc(F)cc1 (configuration not stated)	-10	-2	10	14	nt	6
S=C(Nc1cccc(Cl)c1)N(CCCN1CCCC1)Cc1cccn1Cc1ccc(Cl)cc1	-34	38	31	100*	14	8
N#Cc1cc(C(=O)c2ccccc2OCC(=O)Nc2ccccc2Cl)cn(C2CCCCC2)c1=O	1	-6	0	16	21	18
CC(C)c1ccc(CN2C(=O)NC3(CCCCCC3)C2=O)cc1	0	4	-3	15	nt	20
O=C(Nc1ccccn1)c1ccc(-c2ccccc2)cc1	-55*	-15	13	1	nt	11
O=C(Nc1ccc([N+](=O)[O-])cc1)C1CC1(c1ccccc1)c1ccccc1 (configuration not stated)	-7	4	3	-16	50	15
CCC(/C=C1\Sc2ccc(OC)cc2N1CCO)=C\c1sc2ccc(OC)cc2[n+]1CCO	15	-16	96*	37	55	14
CCCCNC(=O)NC1(C(F)(F)F)Oc2ccccc2O1	-20	4	1	0	-96	18
CN(C)CCNc1ncnc2oc(-c3ccccc3)c(-c3ccccc3)c12	-21	27	-12	71*	nt	4
CC(=O)Nc1cc(-c2ccc(N3CCN(C)CC3)cc2)cn2c(-c3ccc(F)c(Cl)c3)cnc12	-15	3	nt	75*	nt	-10
CC(C)Cc1cc(C(=O)N2N=C(C(F)F)CC2(O)C(F)F)c2ccccc2n1 (configuration not stated)	0	0	1	13	32	15
CSc1nc2ccc(NC(=O)c3ccccn3)cc2s1	-39	-4	-1	-91	nt	-32
